Screens as filed in PubChem BioAssay.
FBA Mtb inh: inhibits M. tuberculosis FBA enzyme; P9WQA3; purified M. tuberculosis FBA, fluorescence read-out; inhibition, % at 1 µM; actives 2.3% (n = 360,000); in the data active = inhibition above about 27%;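 also: 0% = vehicle and 100% = reference inhibitor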
Target sequence (P9WQA3 whole entry, looked up): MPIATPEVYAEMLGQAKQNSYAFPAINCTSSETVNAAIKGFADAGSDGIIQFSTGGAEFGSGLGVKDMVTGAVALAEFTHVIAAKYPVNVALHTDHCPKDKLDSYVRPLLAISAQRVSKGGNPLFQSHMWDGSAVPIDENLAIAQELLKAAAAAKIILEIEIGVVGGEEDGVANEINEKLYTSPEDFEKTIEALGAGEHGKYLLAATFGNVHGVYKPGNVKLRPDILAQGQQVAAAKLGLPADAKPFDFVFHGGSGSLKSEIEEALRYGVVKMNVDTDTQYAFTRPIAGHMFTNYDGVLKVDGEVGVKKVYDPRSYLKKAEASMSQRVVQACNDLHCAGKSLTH
Mtb bLac sens: beta-lactam sensitization of Mtb H37Rv | M. tuberculosis H37Rv growth with meropenem, percent inhibition | actives 0.27% (n = 330,000) | AID 434955 | inhibition, % at 25 µM; call rule not given here;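 also: growth measured after seven days incubation then overnight dye step; 0% = bacteria only wells and 100% = bacteria with antibiotic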
MazF activator: activators of E. coli MazEF toxin-antitoxin RNase. FAM/BHQ RNA-DNA oligo cleavage fluorescence, 5 h. activation, % at 20 µM. actives 0.32% (n = 350,000). AID 504720; in the data active = activation above about 50%
Target sequence (P0AE70 whole entry, looked up): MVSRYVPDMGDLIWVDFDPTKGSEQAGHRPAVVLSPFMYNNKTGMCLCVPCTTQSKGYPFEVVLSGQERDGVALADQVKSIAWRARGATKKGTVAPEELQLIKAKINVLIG
GDH-TPI inh: GDH-TPI coupled enzyme inhibition counter-screen; GDH-TPI coupled enzyme counterscreen, NADH absorbance; inhibition, % at 4.8 µM; actives 1.2% (n = 360,000); AID 588335;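 also: 0% = DMSO wells and 100% = wells lacking the enzyme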
CCHFV vOTU inh: blocks the CCHF virus ovarian tumor domain protease. CCHFV vOTU protease, Pep-AMC fluorescence. inhibition, % at 11.5 µM. actives 0.55% (n = 370,000). AID 651958; also: 0% = vehicle wells with enzyme and 100% = no enzyme wells
An asterisk follows results filed as active; ? = inconclusive; . = not tested or not shown; + = active, no number. Shown are actives, neighbours in structure and some others; about 4% of the full set was active somewhere. Rule as the data show it, unless noted: active = inhibition above about 30%; inactive = the rest.

SMILES | FBA Mtb inh | Mtb bLac sens | MazF activator | GDH-TPI inh | CCHFV vOTU inh
CC(=O)Nc1ccc(-c2ccnc3c2CC(C)(C(=O)Nc2ccc4c(c2)OCO4)O3)cc1 (stereo not given) | 0 | . | . | 14 | 11
Cc1cc(/C=C2\C(=O)NC(=O)N(Cc3ccco3)C2=O)c(C)n1-c1ccc(C(=O)O)cc1 | -9 | -2 | -6 | 2 | 7
Cc1c(C=NNc2ccccc2)[nH]c(=O)[nH]c1=O | 6 | . | -18 | 32* | 10
CCOC(=O)CSc1nc2cc(OC)ccc2cc1C#N | 11 | 59 | 120* | 9 | 4
Cc1ccc(/C=N/N=C2/NC(=O)C(CC(=O)Nc3ccc(Cl)cc3)S2)o1 (stereo not given) | -1 | -6 | -14 | 41* | 0
C=CCNc1oc(/C=C/c2ccccc2)nc1C#N | + | . | -4 | 48* | -322
O=C(Cn1nc(Cc2ccncc2)c2ccccc2c1=O)N1CCc2ccccc2C1 | 4 | -2 | -12 | -8 | 66*
COc1ccc(C2CC(c3ccc(Cl)cc3)Nc3nc(NC(=O)c4ccco4)nn32)cc1 (stereo not given) | 0 | . | 160* | -7 | 20
COC(=O)c1oc(-c2ccccc2)nc1C | 3 | -1 | 9 | 1 | 2
COc1cc(OC)cc(C(=O)NCCN2C(=O)C3C4C=CC(C4)C3C2=O)c1 (stereo not given) | . | . | . | . | -3
CCN(CC)c1ccc(C(=O)N/N=C(\C)c2ccc(O)cc2)cc1 | -1 | 0 | 2 | 34* | 11
COc1ccc(/C=N/NC(=O)c2cc3c(OC)ccc(OC)c3[nH]2)cc1O | -3 | 6 | 23 | 43* | 10
COC(=O)[C@]12C[C@H](CC(=O)NCCCCc3ccccc3)C(=O)N(Cc3ccco3)C1=C[C@H](C1CCCC1)O[C@@H]2C | . | . | . | . | 18
COc1cc(/C=N/NC2=NS(=O)(=O)c3ccccc32)ccc1OC(C)=O | 3 | 8 | -9 | 34* | 8
COc1cc(C=Nn2c(-c3ccccc3F)n[nH]c2=S)ccc1OCc1ccccc1 | . | . | . | . | 13
Cc1ccc(S(=O)(=O)Nc2cc3c(cc2N2CCOCC2)n(C)c(=O)c(=O)n3C)cc1 | 3 | ? | 1 | 32* | 27
OC(c1ccccc1)(c1ccccc1)C1CCN(CCCNc2cccc(OC(F)(F)F)c2)CC1 | . | . | . | . | 15
COc1cc(/C=N/NC(=S)Nc2cccc(S(=O)(=O)N(C)C)c2)ccc1O | 1 | -4 | 11 | 45* | -1
Cc1cc(NCC2CCCO2)n2c(nc3ccccc32)c1C#N (stereo not given) | + | -17 | 5 | 8 | -74
C[C@H]1COc2cc(Br)ccc2S(=O)(=O)N1Cc1cn(Cc2ccccc2)nn1 | . | . | . | . | 0
CC1(C)CC(=O)C2=C(C1)Nc1[nH]c(=S)[nH]c(=O)c1C2c1ccccc1 (stereo not given) | 4 | -8 | 2 | 7 | 25
CSc1ccc(C2Nc3cccc4cccc(c34)N2)cc1 | -1 | 9 | 19 | 5 | -9
Cc1ccccc1Cn1cc(COC(=O)NCC(C)C)nn1 | . | . | . | . | -11
Cc1ccc(C(=O)/C=C2/NC(=O)CS2)cc1 | -2 | 80 | 9 | 31* | 8
C=CCNC(=S)NNC(=O)c1cccn(Cc2ccc(Cl)cc2Cl)c1=O | 4 | 10 | -10 | 18 | -8
SMILES | FBA Mtb inh | Mtb bLac sens | MazF activator | GDH-TPI inh | CCHFV vOTU inh
CCOC(=O)C1CCN(C(=O)C(Cc2ccc3c(c2)OCO3)NC(C)=O)CC1 (stereo not given) | . | . | . | . | -7
Cc1c(OCC(=O)NCC(O)c2ccccc2)ccc2c3c(c(=O)oc12)CCC3 (stereo not given) | 15 | 3 | 4 | 7 | 12
CC(=O)N1N=C(c2ccccc2)CC1c1ccccc1 (stereo not given) | -1 | 3 | 1 | 7 | 8
Cc1cccc(C2=NN(c3ccc(Br)cc3)[C@@H](C(=O)N3CCOC3=O)[C@@H]2c2ccccc2)c1 | 28* | . | 3 | 17 | .
COc1ccc(/C=N/NC2=NS(=O)(=O)c3ccccc32)cc1OC | -3 | 2 | 4 | 35* | 9
CCOC(=O)c1sc2nc(CC(=O)OC)nc(NCCN(CC)CC)c2c1C | 132* | -11 | 5 | 24 | -30
O=C(COc1ccc2c3c(c(=O)oc2c1)CCC3)c1ccc2c(c1)OCO2 | 4 | 1 | 125* | 7 | -6
Cc1ccc(-c2cc(C(=O)Nc3sc4c(c3C(=O)NCc3ccco3)CCC4)[nH]n2)c(O)c1 | 2 | 3 | -7 | 16 | 10
Clc1ccc(-n2c(SCc3cccc4ccccc34)nnc2-c2ccco2)cc1 | . | . | . | . | 11
C#CCN(C(=O)c1ccc(OC)c(OC2CCN(C(C)C)CC2)c1)C1CCCCC1 | 0 | -1 | -5 | -6 | 17
Cc1ccc(NC(=S)N/N=C/c2ccc(Cl)c([N+](=O)[O-])c2)cc1 | -3 | . | 9 | 33* | -9
CCCNc1nc2nc3ccccn3c(=O)c2cc1C(=O)NCCN1CCOCC1 | 155* | 6 | 3 | 4 | -92
O=[N+]([O-])c1ccc(Cl)c(S(=O)(=O)/N=C(/c2ccccc2)N2CCOCC2)c1 | 0 | -1 | 10 | 2 | 22
CCc1nnc(NS(=O)(=O)c2ccc(NC(=S)NC(=O)/C=C/c3ccc(C(C)C)cc3)cc2)s1 | -4 | 4 | -8 | 32* | .
N#CCC[C@@H]1CC[C@]2(CCCN(C(=O)c3ccno3)C2)O1 | . | . | . | . | 8
Clc1ccc(-n2c(SCc3cccc4ccccc34)nnc2-c2ccccc2)cc1 | . | . | . | . | 7
Cc1nn(-c2ccc(F)cc2)c(Cl)c1/C=N/NC(=O)c1cccs1 | 1 | 9 | 68* | 16 | 25
CCN(CC)CCN1C(=O)C(=O)/C(=C(/O)c2ccc(Cl)cc2)C1c1ccncc1 (stereo not given) | 3 | . | 1 | 11 | 2
CN(C(=O)[C@H]1O[C@@H](n2cnc(C(N)=O)n2)[C@H](O)[C@@H]1O)c1ccccc1 | . | . | . | . | -4
COCCCNC(=O)c1cccn2c(=O)c3cc4ccccc4cc3nc12 | -3 | 89 | -5 | 5 | -1
COc1ccc(C(=O)/C=C/Nc2cc(C)on2)c(OC)c1 | 2 | 4 | -5 | 40* | 5
CC1=CS/C(=C(/C#N)C(=O)N2CCOCC2)N1c1ccccc1 | -5 | 0 | -2 | 32* | 8
CC(=O)c1ccc(OC(=O)Oc2ccc(C(C)=O)cc2)cc1 | 1 | . | 5 | 32* | 10
O=C(N/N=C/c1ccc([N+](=O)[O-])cc1)c1ccc(NS(=O)(=O)c2cccs2)cc1 | -5 | 1 | 4 | 41* | 19
Cc1ccc(N=C2NC(=O)/C(=C\c3ccsc3)S2)c(C)c1 | -3 | 94 | -8 | 33* | 23
OC[C@@H]1CC[C@@H]2O[C@H](CCc3ccc(-c4ccc(F)cc4)cc3)[C@@H](n3cc(C4CC4)nn3)C[C@@H]2O1 | . | . | . | . | 4
O=C1OCCN1C(=O)[C@H]1[C@H](c2ccc([N+](=O)[O-])cc2)C(c2ccc(F)cc2)=NN1c1ccc(Br)cc1 | 1 | . | 2 | 30 | 32*
O=C(Nc1ccc2nc(-c3ccco3)c(-c3ccco3)nc2c1)N1CCN(c2ccccn2)CC1 | 2 | 3 | -9 | 16 | 30*
O=C(Nc1cccc(C(F)(F)F)c1)c1ccc2sc([C@H]3C[C@H](O)[C@@H](CO)O3)nc2c1 | 0 | . | . | 12 | -5
O=C(c1cccc(Oc2ccccc2)c1)N1CCC(Oc2cccnc2)CC1 | . | . | . | . | -3
